Assay outcomes as filed in PubChem BioAssay.
This is one part of a sample in which hits are shown more often than they occur.
Tgondii IFNg: inhibitors of Toxoplasma gondii growth with IFN-gamma; Toxoplasma gondii growth in IFN-gamma-treated host cells; active compounds read low; activity change, negative = inhibition, % (test concentration not listed); 3.8% of 69,000 active; AID 1259416; in the data active means activity change below about -70%, passing the limit was not always enough;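 further: host cells are HeLa cells infected with Toxoplasma gondii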
* marks the source's active call; other numbers are inactive results.

SMILES | Tgondii IFNg
NC(=O)c1csc(-c2cccc3ccnn23)n1 | -97.6*
O=C(Nc1ccccc1)c1c(O)c2cccnc2n(-c2cccc(F)c2)c1=O | 49.1
C[C@@H]1CN([C@H](C)CO)C(=O)c2cc(NC(=O)Nc3ccc(C(F)(F)F)cc3)ccc2O[C@@H](C)CCCCO[C@H]1CN(C)S(=O)(=O)c1ccc(Cl)cc1 | 10.9
COc1ccc(NC(=O)c2cncc(NS(=O)(=O)c3ccc(OC)c(OC)c3)c2)cc1 | 24.9
CC1=Nc2ccc(-c3ccccc3)cc2C1(C)C | -98.9*
Cc1ccc(NC(=O)Cn2ncc3c(N4CCN(c5ccccn5)CC4)ncnc32)cc1 | 98.8
CCNC(=O)c1cccc(-c2cc(N)nc3[nH]ccc23)c1 | 21.9
O=c1n(CC2CCCO2)nc(C2CCNCC2)n1Cc1ccccc1 (centres undefined) | 5.7
Cc1nn(-c2ccc3ccccc3n2)c2c1C(=O)CC(C)(C)C2 | -94.9*
Cc1cc(C(=O)N2CCCC(c3ccc(Cc4ccc(Cl)cc4)cn3)C2)nc(N(C)C)n1 (centres undefined) | -89.7*
CCOCC1CN(C(=O)Cc2ccccn2)Cc2c1cnn2CC (centres undefined) | -3.0
O=C(c1cccnc1)N1CCC2(C1)CN(C(=O)c1ccsc1)C2 | -1.4
CC1CCN(c2ncnc3c2cnn3CC(=O)NCCCc2ccccc2)CC1 | 110.1
CCOc1ccc(-c2noc(-c3c(O)c4ccccc4n(CC)c3=O)n2)cc1 | 60.2
COC(=O)Cn1c(-c2ccccc2)cn2c3c(=O)n(C)c(=O)n(C)c3nc12 | -7.8
CCC(C(=O)Nc1ccc(-c2nc(Cn3nc(C)cc3C)c(C)o2)cc1)c1ccccc1 (centres undefined) | -69.6
Cc1oc(-c2cccc(Cl)c2)nc1Cn1ccn2nc(-c3cccs3)cc2c1=O | -52.1
COc1ccccc1-c1cc(C(=O)N2CCOC(C(F)(F)F)C2)[nH]n1 (centres undefined) | -13.2
COc1ccc(C)cc1NC(=O)Cn1ncc2c(N3CCOCC3)ncnc21 | -43.9
O=C(NC1CC1)c1cc2n(n1)CCN(Cc1ccnn1-c1ccccc1)C2 | 33.8
O=C(Nc1ccc(S(=O)(=O)c2ccc(NC(=O)C(F)(F)F)cc2)cc1)C(F)(F)F | -28.6
C[C@@H]1CN([C@@H](C)CO)S(=O)(=O)c2ccc(C#CC3(O)CCCC3)cc2O[C@@H]1CN(C)C(=O)Nc1cccc(F)c1 | -103.5*
COc1ccc(-c2n[nH]c(=S)n2Cc2ccccc2)cc1 | 52.7
COc1ccccc1CN1CC[C@H]2[C@@H](CO[C@H]2CC(=O)NC2CC2)C1 | -2.7
CCn1cc(-c2ccnc3[nH]c(-c4cccc(CN(C)C)c4)cc23)c(-c2ccc(NC(=O)N(C)C)cc2)n1 | -82.5*
SMILES | Tgondii IFNg
COc1ccc(-c2nc(C)c(CCNC(=O)C(=O)Nc3cc(C)ccc3C)s2)cc1OC | -68.5
O=C(CC1CCc2ccccc21)N(CCO)Cc1nccs1 (centres undefined) | 2.0
CC(C)NC(=O)N1CCC2(CC1)CCn1c(C3CC3)cnc12 | -4.3
CCc1cc(C(C)Nc2nc(-c3cccnc3)nc3c2CNC3)on1 (centres undefined) | -88.2*
Cc1ccccc1-c1ccc2c(c1)O[C@@H](CN(C)C(=O)Nc1ccc(C(F)(F)F)cc1)[C@@H](C)CN([C@H](C)CO)S2(=O)=O | 65.5
COCCN1C(=O)[C@]2(CC[C@H]3CN(Cc4c(C)noc4C)C[C@H]32)N=C1C | -0.1
CCCNC(=O)Cn1ncc2c(N3CCN(c4ccccn4)CC3)ncnc21 | 44.5
CN(C)CCCN1c2ccccc2CCc2ccccc21 | -50.6
C=CCc1cccc2cc(C(=O)N3CCN(c4ccc(F)cc4)CC3)c(=O)oc12 | -67.7
COc1ccc2c3c(n(C)c2c1)[C@H](CO)N(C(=O)Nc1ccc(F)cc1)CC31CCN(Cc2ccccn2)CC1 | -17.6
CCc1ccccc1NC(=O)Cn1c(=O)cc(C(=O)NC)c2ccccc21 | -20.6
COc1ccccc1-c1nnc(CC(=O)O)o1 | -24.2
CCOc1ccc(Nc2nc(N)nc(CN3CCN(C)CC3)n2)cc1 | 30.8
Cc1ccc(CNC(=O)Cn2ncc3c(N4CCN(c5ccccn5)CC4)ncnc32)cc1 | -97.3*
Cc1ccc(CN2CCC(O)(Cn3nnc(-c4ccc5c(c4)OCO5)n3)CC2)o1 | 77.5
CCOC(=O)c1cc(C(N)=S)c(C)nc1C(F)(F)F | -78.7*
COc1ccccc1-c1nc(CN(C)S(=O)(=O)c2ccc(C)cc2C)c(C)o1 | -104.4*
CC(C)CC(=O)N1CCC2(CC1)CC(CC(=O)NCC1CC1)c1ccccc12 (centres undefined) | -11.5
CNC(=O)c1ccc(CN2CCCC(CCc3ccccc3C)C2)cc1 (centres undefined) | -7.4
CCS(=O)(=O)N1CCCC(Cc2cc(-c3ccc(C)cc3)no2)(C(=O)N(C)C)C1 (centres undefined) | 15.1
O=C(COc1ccccc1)N1CCC2(CC1)Nc1cc(F)ccc1-n1cccc12 | 51.8
O=C(C1CCN(c2cncnc2N2CCCCC2)CC1)N1CCC(N2CCCCC2)CC1 | -29.5
CCCCCN=c1ccn(Cc2ccccc2)c2ccccc12 | -0.3
CC(NC(=O)CSC12CC3CC(CC(C3)C1)C2)C(=O)N(C)C (centres undefined) | -3.9
COc1cc(OC)c2nc(NCCC(N)=O)cc(C)c2c1 | 10.3
CCOc1ccc(-c2cnc(-c3nccn3CC)[nH]2)cc1OCC | -80.6*
Clc1ccccc1-c1nnc(Cc2cc(Br)sc2Br)o1 | -90.2*
